In PubChem BioAssay (NCATS):
Results filed as inconclusive are left out. A call without a number means that no potency is given here. Active and inactive are the calls of the source. The call rests on the fitted dose curve; in most records, active means well fitted inhibition curve with a large enough effect; inconclusive means small, poorly fitted or top-dose-only effect; inactive means flat fitted curve, though single readings scatter.

These molecules were tested on CP325 (assay: qHTS profiling for inhibitors of Plasmodium falciparum proliferation (AID 504749; further: nearly all actives have a fitted effect of over 60% in size)). Conditions: P. falciparum in erythrocytes, SYBR Green DNA, 72 h; series mostly up to 28.7 µM.
How it was run: (§1)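 Three-day growth assay of blood-stage parasites in erythrocytes (0.3% parasitemia, 2.5% hematocrit) at 37 C, 5% CO2, quantified by SYBR Green DNA staining after overnight detergent lysis.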
For `C/C=C/C=C/C(=O)O`, the Potency was “inactive”. For `C=C(C)C1CC=C(C)CC1` (stereo not drawn), the Potency was “inactive”. With `Nc1ncnc2c1ncn2[C@H]1CC[C@@H](CO)O1` the Potency was “inactive”. With `NCC[C@H](O)C(=O)N[C@@H]1C[C@H](N)[C@@H](O[C@H]2O[C@H](CN)CC[C@H]2N)[C@H](O)[C@H]1O[C@H]1O[C@H](CO)[C@@H](O)[C@H](N)[C@H]1O` the Potency was “inactive”. `[O]=[Bi][O]C(=O)[O][Bi]=[O]` was tested, and the Potency was “inactive”. For `Cc1c(Cl)cccc1Nc1ncccc1C(=O)O`, the Potency was “inactive”. In the case of `CC1(C)S[C@@H]2[C@H](NC(=O)C3(N)CCCCC3)C(=O)N2[C@H]1C(=O)O`, the Potency is reported as “inactive”. For `CCCCCCCCCCCC(=O)OCC(O)CO` (stereo not drawn), the Potency was “inactive”. For `COc1ccc(C(=O)c2ccc(C)cc2)c(O)c1`, the Potency was “inactive”. With `O=C1NCCN1c1ncc([N+](=O)[O-])s1` the Potency was “inactive”.

Each molecule was assayed on CP329 in the same assay as above. Conditions: P. falciparum in erythrocytes, SYBR Green DNA, 72 h; series mostly up to 28.7 µM.
How it was run: as §1
For `CCCOC(=O)c1ccccc1O`, the Potency was “inactive”. For `COc1cc2c(cc1OC)[C@@H](Cc1cc(OC)c(OC)c(OC)c1)[N+](C)(CCCOC(=O)CC/C=C/CCC(=O)OCCC[N+]1(C)CCc3cc(OC)c(OC)cc3[C@H]1Cc1cc(OC)c(OC)c(OC)c1)CC2` (stereo partly drawn), the Potency was “inactive”. For `OC[C@H]1O[C@@](CO)(O[C@H]2O[C@H](CO)[C@@H](O)[C@H](O)[C@H]2O)[C@@H](O)[C@@H]1O`, the Potency was “inactive”. With `CCC(Cc1c(I)cc(I)c(O)c1I)C(=O)O` (stereo not drawn) the Potency was “inactive”. For `Nc1ncnc2c1ncn2CCOCP(=O)(O)O`, the Potency was “inactive”. For `O=C(O)CCC/C=C\C[C@@H]1[C@@H](/C=C/[C@@H](O)COc2cccc(Cl)c2)[C@H](O)C[C@@H]1O`, the Potency was “inactive”. `N=C(N)n1cccn1` was tested, and the Potency was “inactive”. For `CCSc1ccc2c(c1)N(CCCN1CCN(C)CC1)c1ccccc1S2`, the Potency was “inactive”. In the case of `CC(C)c1nc(N(C)S(C)(=O)=O)nc(-c2ccc(F)cc2)c1/C=C/C(O)CC(O)CC(=O)O` (stereo not drawn), the Potency is reported as “inactive”. With `CCOC(C)OCC` the Potency was “inactive”. For `NCCN`, the Potency was “inactive”. For `CC(CC=O)CCCC(C)(C)O` (stereo not drawn), the Potency was “inactive”. With `CC(C)(COP(=O)(O)OP(=O)(O)OC[C@H]1O[C@@H](n2cnc3c(N)ncnc32)[C@H](O)[C@@H]1OP(=O)(O)O)C(O)C(=O)NCCC(=O)NCCS` (stereo partly drawn) the Potency was “inactive”. With `O=C1c2ccccc2CN2C(=O)c3ccccc3CN12` the Potency was “inactive”. `O=C1c2ccccc2C(=O)C1c1ccc(F)cc1` was tested, and the Potency was “inactive”. For `CNC(=O)C[C@@H](N)C(=O)N[C@@H](C(=O)N[C@@H]1C(=O)N2[C@@H]1SC(C)(C)[C@@H]2C(=O)O)c1ccc(O)cc1`, the Potency was “inactive”. For `CCCCCc1ccc(C)cc1O`, the Potency was “inactive”. In the case of `C=CC(C)(O)CC/C=C(\C)CCC=C(C)C` (stereo not drawn), the Potency is reported as “inactive”. For `Cc1ccc(S(=O)(=O)NCl)cc1`, the Potency was “inactive”. For `CN1c2c(nc(N)[nH]c2=O)NCC1CNc1ccc(C(=O)NC(CCC(=O)O)C(=O)O)cc1` (stereo not drawn), the Potency was “inactive”. In the case of `NC(=O)[C@@H]1CCCN1C(=O)[C@H](Cc1cnc[nH]1)NC(=O)[C@@H]1CCC(=O)N1`, the Potency is reported as “inactive”. In the case of `CN(C)CCOc1ccc(/C(=C(/CCCl)c2ccccc2)c2ccccc2)cc1`, the Potency is reported as “inactive”. For `CC1(O)CCC(C(C)(C)O)CC1` (stereo not drawn), the Potency was “inactive”. In the case of `COc1ccccc1N1CCN(CCCC(=O)c2ccc(F)cc2)CC1`, the Potency is reported as “inactive”. In the case of `CC(C)[C@@H](N)C(=O)O`, the Potency is reported as “inactive”. In the case of `CN(C)c1ccc(C(=C2C=CC(=[N+](C)C)C=C2)c2c(O)c(S(=O)(=O)[O-])cc3cc(S(=O)(=O)O)ccc23)cc1`, the Potency is reported as “inactive”. `COc1cc(S(C)=O)ccc1-c1nc2ncccc2[nH]1` (stereo not drawn) was tested, and the Potency was “inactive”. With `Oc1cc(O)cc(O)c1` the Potency was “inactive”. With `N[C@H](CC(=O)O)C(=O)O` the Potency was “inactive”. For `C/C=C/C=C/C(=O)O`, the Potency was “inactive”. For `C=C(C)C1CC=C(C)CC1` (stereo not drawn), the Potency was “inactive”. `Nc1ncnc2c1ncn2[C@H]1CC[C@@H](CO)O1` was tested, and the Potency was “inactive”. For `NCC[C@H](O)C(=O)N[C@@H]1C[C@H](N)[C@@H](O[C@H]2O[C@H](CN)CC[C@H]2N)[C@H](O)[C@H]1O[C@H]1O[C@H](CO)[C@@H](O)[C@H](N)[C@H]1O`, the Potency was “inactive”. `[O]=[Bi][O]C(=O)[O][Bi]=[O]` was tested, and the Potency was “inactive”. `Cc1c(Cl)cccc1Nc1ncccc1C(=O)O` was tested, and the Potency was “inactive”. For `CC1(C)S[C@@H]2[C@H](NC(=O)C3(N)CCCCC3)C(=O)N2[C@H]1C(=O)O`, the Potency was “inactive”. In the case of `CCCCCCCCCCCC(=O)OCC(O)CO` (stereo not drawn), the Potency is reported as “inactive”. In the case of `COc1ccc(C(=O)c2ccc(C)cc2)c(O)c1`, the Potency is reported as “inactive”. With `O=C1NCCN1c1ncc([N+](=O)[O-])s1` the Potency was “inactive”.

Each molecule was assayed on CP335 in the same assay as above. Conditions: P. falciparum in erythrocytes, SYBR Green DNA, 72 h; series mostly up to 28.7 µM.
How it was run: as §1
For `CCCOC(=O)c1ccccc1O`, the Potency was “inactive”. `COc1cc2c(cc1OC)[C@@H](Cc1cc(OC)c(OC)c(OC)c1)[N+](C)(CCCOC(=O)CC/C=C/CCC(=O)OCCC[N+]1(C)CCc3cc(OC)c(OC)cc3[C@H]1Cc1cc(OC)c(OC)c(OC)c1)CC2` (stereo partly drawn) was tested, and the Potency was “inactive”. For `OC[C@H]1O[C@@](CO)(O[C@H]2O[C@H](CO)[C@@H](O)[C@H](O)[C@H]2O)[C@@H](O)[C@@H]1O`, the Potency was “inactive”. In the case of `CCC(Cc1c(I)cc(I)c(O)c1I)C(=O)O` (stereo not drawn), the Potency is reported as “inactive”. In the case of `Nc1ncnc2c1ncn2CCOCP(=O)(O)O`, the Potency is reported as “inactive”. `O=C(O)CCC/C=C\C[C@@H]1[C@@H](/C=C/[C@@H](O)COc2cccc(Cl)c2)[C@H](O)C[C@@H]1O` was tested, and the Potency was “inactive”. For `N=C(N)n1cccn1`, the Potency was “inactive”. In the case of `CCSc1ccc2c(c1)N(CCCN1CCN(C)CC1)c1ccccc1S2`, the Potency is reported as “inactive”. In the case of `CC(C)c1nc(N(C)S(C)(=O)=O)nc(-c2ccc(F)cc2)c1/C=C/C(O)CC(O)CC(=O)O` (stereo not drawn), the Potency is reported as “inactive”. For `CCOC(C)OCC`, the Potency was “inactive”. In the case of `NCCN`, the Potency is reported as “inactive”. `CC(CC=O)CCCC(C)(C)O` (stereo not drawn) was tested, and the Potency was “inactive”. For `CC(C)(COP(=O)(O)OP(=O)(O)OC[C@H]1O[C@@H](n2cnc3c(N)ncnc32)[C@H](O)[C@@H]1OP(=O)(O)O)C(O)C(=O)NCCC(=O)NCCS` (stereo partly drawn), the Potency was “inactive”. With `O=C1c2ccccc2CN2C(=O)c3ccccc3CN12` the Potency was “inactive”. In the case of `O=C1c2ccccc2C(=O)C1c1ccc(F)cc1`, the Potency is reported as “inactive”. `CNC(=O)C[C@@H](N)C(=O)N[C@@H](C(=O)N[C@@H]1C(=O)N2[C@@H]1SC(C)(C)[C@@H]2C(=O)O)c1ccc(O)cc1` was tested, and the Potency was “inactive”. For `CCCCCc1ccc(C)cc1O`, the Potency was “inactive”. For `C=CC(C)(O)CC/C=C(\C)CCC=C(C)C` (stereo not drawn), the Potency was “inactive”. For `Cc1ccc(S(=O)(=O)NCl)cc1`, the Potency was “inactive”. With `CN1c2c(nc(N)[nH]c2=O)NCC1CNc1ccc(C(=O)NC(CCC(=O)O)C(=O)O)cc1` (stereo not drawn) the Potency was “inactive”. In the case of `NC(=O)[C@@H]1CCCN1C(=O)[C@H](Cc1cnc[nH]1)NC(=O)[C@@H]1CCC(=O)N1`, the Potency is reported as “inactive”. With `CN(C)CCOc1ccc(/C(=C(/CCCl)c2ccccc2)c2ccccc2)cc1` the Potency was “inactive”. `CC1(O)CCC(C(C)(C)O)CC1` (stereo not drawn) was tested, and the Potency was “inactive”. With `COc1ccccc1N1CCN(CCCC(=O)c2ccc(F)cc2)CC1` the Potency was “inactive”. `CC(C)[C@@H](N)C(=O)O` was tested, and the Potency was “inactive”. `CN(C)c1ccc(C(=C2C=CC(=[N+](C)C)C=C2)c2c(O)c(S(=O)(=O)[O-])cc3cc(S(=O)(=O)O)ccc23)cc1` was tested, and the Potency was “inactive”. For `COc1cc(S(C)=O)ccc1-c1nc2ncccc2[nH]1` (stereo not drawn), the Potency was “inactive”. With `Oc1cc(O)cc(O)c1` the Potency was “inactive”. `N[C@H](CC(=O)O)C(=O)O` was tested, and the Potency was “inactive”. With `C/C=C/C=C/C(=O)O` the Potency was “inactive”. For `C=C(C)C1CC=C(C)CC1` (stereo not drawn), the Potency was “inactive”. With `Nc1ncnc2c1ncn2[C@H]1CC[C@@H](CO)O1` the Potency was “inactive”. With `NCC[C@H](O)C(=O)N[C@@H]1C[C@H](N)[C@@H](O[C@H]2O[C@H](CN)CC[C@H]2N)[C@H](O)[C@H]1O[C@H]1O[C@H](CO)[C@@H](O)[C@H](N)[C@H]1O` the Potency was “inactive”. With `[O]=[Bi][O]C(=O)[O][Bi]=[O]` the Potency was “inactive”. `Cc1c(Cl)cccc1Nc1ncccc1C(=O)O` was tested, and the Potency was “inactive”. For `CC1(C)S[C@@H]2[C@H](NC(=O)C3(N)CCCCC3)C(=O)N2[C@H]1C(=O)O`, the Potency was “inactive”. `CCCCCCCCCCCC(=O)OCC(O)CO` (stereo not drawn) was tested, and the Potency was “inactive”. With `COc1ccc(C(=O)c2ccc(C)cc2)c(O)c1` the Potency was “inactive”. `O=C1NCCN1c1ncc([N+](=O)[O-])s1` was tested, and the Potency was “inactive”.
